PubChem BioAssay AID1159580 (chemical genetic matrix, 2015)
The whole screen tested about 5,500 compounds, of which about 2,000 (36%) were called active. Roughly 18% stayed inconclusive and do not appear here. Rule as the data show it: active = normalized growth mostly below about 0.91 (no sharp cut-off); inconclusive = no clear call, values can overlap the other calls; inactive = mostly above about 0.92. The list shows a part of the results.

Test: chemical genetic growth profiling, strain panel (AID 1159580);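 also: tested at 20 µM; growth read once vehicle control cultures reached saturation at 30 °C; 1 = growth at the plate median or of vehicle wells; lower values mean less growth of the strain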
Settings: S. cerevisiae deletion strains, growth OD

Measured: normalized growth

CCN1CCC[C@H]1CNC(=O)c1c(O)c(Cl)cc(Cl)c1OC
inactive: locus YAL040C, strain CLN3, hits give low values 1.01 | locus YCL061C, strain MRC1 (second series), hits give low values 1 | locus YDR363W, strain ESC2, hits give low values 1.03 | locus YER002W, strain NOP16, hits give low values 0.998 | locus YGR229C, strain SMI1, hits give low values 1.02 | locus YMR263W, strain SAP30, hits give low values 1.01 | locus YMR307W, strain GAS1, hits give low values 1 | locus YNL128W, strain TEP1, hits give low values 1.03 | locus YNL175C, strain NOP13, hits give low values 1.01 | locus YNL197C, strain WHI3, hits give low values 1.01 | locus YNL224C, strain SQS1, hits give low values 1.03 | locus YNL322C, strain KRE1, hits give low values 1.02 | locus YOR083W, strain WHI5 (second series), hits give low values 1.02 | locus YPL241C, strain CIN2, hits give low values 0.996
